Screening data deposited in PubChem BioAssay by National Center for Advancing Translational Sciences (NCATS).
An excerpt weighted towards active compounds, which were near 0.82% of everything screened.
IP6K1 inh = Primary qHTS assay for small molecule inhibitors of Inositol hexaphosphate kinase 1 (IP6K1). activity change, % (series mostly up to about 58 µM). 0.81% of 140,000 active. IP6K1 kinase, ADP-Glo luminescence, 2 h; stronger effect = lower value. Inositol hexakisphosphate kinase 1 (Homo sapiens), Q92551. AID 1645851, 2021; in the data active means activity change below about -25%
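ADP-Glo luminescence measures ADP made by human IP6K1 during a 2 h RT reaction with ATP/IP6 (mix at 1.3 mM/130 uM); top library doses 57.5 and 19.1 uM final.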
GPT2 inh = Primary qHTS assay for inhibitors of Glutamate pyruvate transaminase 2 (GPT2); Alanine aminotransferase 2 (Homo sapiens), Q8TD30; Recombinant GPT2, coupled pyruvate oxidase/HRP Amplex Red fluorescence; Potency, µM (titrated, usually from 57.7 µM), inactives show at the top dose activity change, negative = inhibition, hits mostly inhibitors; 0.25% of 100,000 active; further: potency means the concentration at half of the fitted maximal effect; nearly all actives have a fitted effect of over 60% in size
Target sequence (Q8TD30 whole entry, looked up): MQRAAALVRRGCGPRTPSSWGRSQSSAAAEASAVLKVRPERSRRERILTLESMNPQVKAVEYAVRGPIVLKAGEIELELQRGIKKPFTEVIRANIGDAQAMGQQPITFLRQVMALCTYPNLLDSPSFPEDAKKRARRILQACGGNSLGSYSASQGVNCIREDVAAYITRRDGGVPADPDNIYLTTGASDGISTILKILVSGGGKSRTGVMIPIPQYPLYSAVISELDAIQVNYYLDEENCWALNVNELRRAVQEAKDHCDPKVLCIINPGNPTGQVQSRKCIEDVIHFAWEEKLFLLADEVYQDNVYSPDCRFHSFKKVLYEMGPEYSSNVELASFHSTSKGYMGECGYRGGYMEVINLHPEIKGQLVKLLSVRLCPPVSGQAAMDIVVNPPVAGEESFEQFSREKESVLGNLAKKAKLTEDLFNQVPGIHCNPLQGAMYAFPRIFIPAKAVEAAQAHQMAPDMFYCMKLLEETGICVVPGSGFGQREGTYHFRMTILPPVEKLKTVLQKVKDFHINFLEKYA
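GPT2 10ng/uL, a-KG 250uM, L-Ala 2mM, HEPES pH7.5 + 0.0001% Tween; 30 min RT. Then Amplex mix (PO/HRP/ThPP), 30 min RT dark, fluorescence. AOA 50uM used as positive control.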
IP6K1 inh cnf = Confirmatory qHTS assay for small molecule inhibitors of Inositol hexaphosphate kinase 1 (IP6K1); 13% of 1,200 active; Potency, µM (top dose mostly 49 µM), for the others: at the highest dose activity change, negative = inhibition, most hits filed as inhibitors; shares compounds with IP6K1 inh; AID 1645852, 2021; recombinant IP6K1 kinase, ADP-Glo luminescence, 2 h; further: potency means the concentration at half of the fitted maximal effect; nearly all actives have a fitted effect of over 65% in size
An asterisk follows results filed as active; i = inactive; u = inconclusive; x = no result given; ! = a repeat was not active; [ ] = dose if it differs, or a comment. Unless noted, the call rests on the fitted dose curve; in most records, active means well fitted curve in the direction sought with a large enough effect; inconclusive means small, poorly fitted or top-dose-only effect, or another doubt; inactive means no such curve, though single readings can be large; an effect the other way counts as inactive or inconclusive. On the % scale 0 is the no-effect control and ±100 the full control effect.

SMILES | IP6K1 inh | GPT2 inh | IP6K1 inh cnf
CCOc1ccccc1NC(=O)n1ncc2cc(Cl)ccc21 | -37* | x | -6%
Nc1nc2c(s1)C(c1cccc(F)c1)CC(=O)N2 (configuration not stated) | -31* | u | u
Cc1ccc(NC(=O)c2nc(S(C)(=O)=O)ncc2N(Cc2ccco2)Cc2ccco2)cc1C | -29* | x | -5%
c1ccc(-c2cnc(Nc3ccc(OCCN4CCCC4)cc3)s2)cc1 | -5 | u | x
O=C(c1cccs1)N1CCC(Oc2ccccc2)C1 (configuration not stated) | 6 | i | x
Cc1cccc(CNS(=O)(=O)c2csc(C(N)=O)c2)c1 | -8 | x | x
Cc1cccc(-c2cnc3[nH]cc(CC(N)=O)c3c2)c1 | -32* | i | u
COCCn1c(CO)nnc1C1CC(NC(=O)C2(C)CCCC2)C1 (configuration not stated) | -28* | -1%[11.5 µM] | -12%
COC(=O)[C@@H]1C[C@@H](NS(=O)(=O)c2ccc(C(F)(F)F)cc2)CN1C | 10 | 0% | x
CC(C)c1ccc(Nc2c(-c3ccsc3)nc3ccc(Cl)cn23)cc1 | -31* | x | -11%
CC(=O)Nc1cc(-c2ccncc2)nn1-c1ccccc1 | 8 | i | x
O=C(Cc1c[nH]c2ncc(-c3ccccc3C(F)(F)F)cc12)NCc1cccnc1 | -18 | -1%[88.5 µM] | x
CCCNC(=O)C1C(c2cccc(NC(=O)c3ccc(C)cc3)c2)OC(=O)N1Cc1ccc(C)cc1 (configuration not stated) | -10 | -2% | x
Fc1ccc(-c2ccc3ncc(Nc4ccc5c(c4)OCO5)n3n2)cc1 | -35* | u | u
CN(Cc1ccno1)Cc1cn(C)nc1-c1ccc(C2CCCCC2)cc1 | -3 | i | x
Cc1cc(NC(=O)c2cc(-c3ccc[nH]3)n[nH]2)ccc1F | 22 | -9% | x
Cc1ccsc1C(=O)NC1CCN(c2cc(C(F)(F)F)ncn2)CC1 | 9 | -8% | x
COc1ccc(NC(=O)c2nnn(Cc3ccccc3C)c2N)c(OC)c1 | -27* | x | -11%
CCN1C(=O)CCN(S(C)(=O)=O)CC12CCOCC2 | -6 | i | x
COc1ccc(C(=O)N2CCC3(CC2)CC(OC)CCO3)cc1 (configuration not stated) | 3 | u | x
O=C(Cc1c[nH]c2ncc(-c3ccc(F)cc3)cc12)N1CCOCC1 | -21 | 2%[88.5 µM] | x
O=C(NCc1nnc2ccc(-c3ccccc3)nn12)c1ccc(F)cc1 | 9 | 3% | x
CCC1(N2CCN(C(=O)c3ccc(F)c(Cl)c3)CC2)CCN(S(C)(=O)=O)C1 (configuration not stated) | -10 | i | x
C[C@@H]1CN(C(=O)c2cnc3c(O)cccn3c2=O)CC[C@@]1(O)C1CCC1 | -28* | u | -11%
COc1cccc(Nc2ccc3c(n2)C(C)(C(=O)NCCc2ccccn2)CN(C)C3)c1 (configuration not stated) | 2 | 2%[88.5 µM] | x
SMILES | IP6K1 inh | GPT2 inh | IP6K1 inh cnf
Cc1cc(C)cc(NC(=O)CSc2nccn2-c2ccccc2)c1 | 21 | x | x
O=C(Nc1cccc(OC(F)(F)F)c1)c1cc(-c2ccc[nH]2)n[nH]1 | 6 | i | u
COc1ccc(C(=O)N(CCC(C)C)Cc2nc(C)c(C)n2Cc2ccccc2C)c(OC)c1 | 0 | u | x
COC(=O)c1ccc(NC(=O)CSc2nc3cc4ccccc4cc3[nH]2)cc1 | -15 | x | x
O=C(NCC1CCCO1)c1cc(-c2ccccc2F)cc2c1OCCN2Cc1cccnc1 (configuration not stated) | -15 | i | x
O=C(CNC(=O)c1cccc(-c2ccc(C(F)(F)F)cc2)c1)NCCc1ccccc1 | 3 | -5% | x
COc1ccc(C2(CNC(=O)C(=O)Nc3ccccc3C)CCCC2)cc1OC | 27 | x | x
CN(C)C(=O)N1CCC(c2nn(-c3ccccn3)c(=O)[nH]2)CC1 | 2 | -3%[88.5 µM] | x
Cc1ccc(C(=O)N2CCCCCCn3c(nnc3-c3ccc(F)cc3)CC2)cn1 | 4 | 1% | x
CN(C)c1ccc(-c2ccnc(N[C@H]3CO[C@H]4[C@@H]3OC[C@@H]4NC(=O)CSCC(=O)O)n2)cc1 | 19 | i | x
COc1ccccc1NC(=O)C1=C(C)Nc2nc3ccccc3n2C1c1cccc(Br)c1 (configuration not stated) | -26* | x | -2%
CC(=O)N[C@@H]1CN(C(=O)c2cnc3ccccc3c2)C[C@H]1c1ccc(C)cc1 | -11 | 2% | x
O=C(Nc1ccc(N2CCN(c3ccc(F)cc3)CC2)c(C(=O)O)c1)c1cccs1 | -27* | x | u
CCCN(CCC)CCCNC(=O)Cn1cnc2sc(C)c(S(=O)(=O)N3CCC(C)CC3)c2c1=O | 27 | x | x
Cc1cc(Cl)ccc1NC(=O)CCn1ccn2nc3c(c2c1=O)CCCC3 | 0 | i | x
Cc1cc(C(=O)NCC2CC2)c2c(C3CCCNC3)noc2n1 (configuration not stated) | 5 | i | x
Cc1ccc(CC(=O)NCc2nc(-c3ccccc3)no2)cc1 | -27* | x | -15%
